Screening data deposited in PubChem BioAssay by National Center for Advancing Translational Sciences (NCATS).
The list is not random: actives were taken first. Their share in the collection is about 1.4%.
TSHR antagonist = Antagonists of the Thyroid Stimulating Hormone Receptor: HTS campaign; activity change, negative = inhibition, % at 11.5 µM; 330,000 tested, 0.2% active; TSHR-expressing cells, TSH-stimulated cAMP HTRF, 2 h; active compounds read low; Thyrotropin receptor (Homo sapiens), P16473;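 active = activity change below a set negative limit, meaning inhibition stronger than a set level, cut at about -70% in these data; inconclusive = activity change between two set negative limits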; note: % is set by controls: 0 for no effect and ±100 for the full control effect
Target sequence (P16473 whole entry, looked up): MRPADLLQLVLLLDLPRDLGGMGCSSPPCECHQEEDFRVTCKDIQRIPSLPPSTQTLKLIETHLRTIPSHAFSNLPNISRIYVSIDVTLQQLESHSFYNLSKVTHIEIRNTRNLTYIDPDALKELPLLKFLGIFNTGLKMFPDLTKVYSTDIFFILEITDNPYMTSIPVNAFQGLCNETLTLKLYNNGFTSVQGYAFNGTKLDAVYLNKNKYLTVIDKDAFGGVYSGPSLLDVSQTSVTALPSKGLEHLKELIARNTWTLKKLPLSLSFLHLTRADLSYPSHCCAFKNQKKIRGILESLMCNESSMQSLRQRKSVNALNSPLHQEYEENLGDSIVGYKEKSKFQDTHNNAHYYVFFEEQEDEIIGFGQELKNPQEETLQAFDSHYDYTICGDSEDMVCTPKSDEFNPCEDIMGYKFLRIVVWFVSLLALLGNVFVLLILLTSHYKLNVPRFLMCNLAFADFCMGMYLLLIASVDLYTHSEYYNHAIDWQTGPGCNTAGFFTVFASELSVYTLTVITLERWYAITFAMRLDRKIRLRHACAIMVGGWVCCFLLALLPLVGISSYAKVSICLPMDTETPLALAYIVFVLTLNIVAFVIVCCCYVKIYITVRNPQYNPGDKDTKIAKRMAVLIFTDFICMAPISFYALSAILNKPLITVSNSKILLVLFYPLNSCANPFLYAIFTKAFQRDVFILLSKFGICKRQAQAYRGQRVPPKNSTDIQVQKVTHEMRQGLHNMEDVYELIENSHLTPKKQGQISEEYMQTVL
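TSHR-expressing cells, 200/well, pre-treated with compound, then stimulated with EC80 TSH (4nM final) for 2 hours at 37 deg C. cAMP measured by competitive HTRF: anti-cAMP cryptate antibody in lysis buffer plus cAMP-d2, read after 30 minutes at room temperature.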
N370S GC mod = qHTS Assay for Inhibitors and Activators of N370S glucocerebrosidase as a Potential Chaperone Treatment of Gaucher Disease; Lysosomal acid glucosylceramidase (Homo sapiens), P04062; N370S GC spleen homogenate, 4MU-glucoside fluorescence; Potency, µM (highest dose often 59.4 µM), for inactives: top-dose activity change, negative = inhibition, most hits filed as inhibitors; 330,000 tested, 0.092% active; AID 2101, 2009;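 note: potency is the fitted concentration of half-maximal effect; 0% = full enzyme activity and -100% = no enzyme basal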
GLS inhibitor = qHTS for Inhibitors of Glutaminase (GLS) | Glutaminase kidney isoform, mitochondrial (Homo sapiens), O94925 | GLS enzymatic activity, qHTS titration | Potency, µM (titrated, usually from 45.5 µM), for the others: at the top dose activity change, negative = inhibition, usual class: inhibitors | 410,000 tested, 0.21% active; note: potency is the fitted concentration of half-maximal effect; % is set by controls: 0 for no effect and ±100 for the full control effect
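hKGA in 45 mM KH2PO4 pH 8.2, 0.02% Tween-20 with pin-transferred compounds; 1 mM L-glutamine (stock) plus glutamate oxidase/HRP/Amplex Red coupling added. Fluorescence read initially and after 30 min at RT.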
p53 reactivation = qHTS assay for re-activators of p53 using a Luc reporter | H1299 p53-A138V BP100-luciferase reporter, luminescence, 24 h | 320,000 tested, 0.063% active | Potency, µM (titrated, usually from 92.2 µM), without a hit: at the highest dose activity change, positive = activation, actives largely listed as activators; note: potency is the fitted concentration of half-maximal effect; % of control where 0% means no effect; nearly all actives have a fitted effect of over 45% in size
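p53-null H1299 cells stably carrying temperature-sensitive p53-A138V and a BP100-luciferase reporter were pinned with compounds (4-point, 1:5 series) and held 24 hrs at 37 deg C. Luminescence was read 10 min after detection reagent.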
TCR activator = Activators of T cell receptors: qHTS campaign; primary human leukocytes, anti-CD3, IL-2 HTRF, 48 h; Potency, µM (titrated, usually from 9.22 µM), without a hit: at the highest dose activation of IL-2 secretion, most hits filed as activators; 330,000 tested, under 10 active; note: % of control where 0% means no effect
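Activity was scored as IL-2 release from primary human leukocytes given only a TCR signal (a-CD3 beads) plus compound for 48 hr. Detection used a two-antibody HTRF format read at 665nm.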
BRCA1 expr up = qHTS Assay to Identify Small Molecule Activators of BRCA1 Expression | MCF7-BRCA1-FFLuc reporter, luminescence, 48 h; response scale: scaled: vehicle 0%, 10 µM genistein 100% | 380,000 tested, 1.1% active | Potency, µM (series often up to 46.1 µM), for the others: at the top dose activation, usual class: activators; note: potency is the fitted concentration of half-maximal effect; nearly all actives have a fitted effect of over 80% in size
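Luminescence from a BRCA1-driven firefly luciferase in MCF7 cells was the read-out, taken 15 min after substrate addition following 48 h compound exposure at 37 °C. Data were normalized to a 10 microM genistein control and DMSO vehicle.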
Numbers without * were called inactive; ? = inconclusive; · = no result given; [ ] = another dose, or the depositor's remark. Unless noted, calls come from the whole dose curve; as a rule, active = well fitted curve in the direction sought with a large enough effect; inconclusive = small, poorly fitted or top-dose-only effect, or another doubt; inactive = no such curve, though single readings can be large; an effect the other way counts as inactive or inconclusive.

SMILES | TSHR antagonist | N370S GC mod | GLS inhibitor | p53 reactivation | TCR activator | BRCA1 expr up
O=C(Nc1ccccc1N1CCCC1)c1ccc([N+](=O)[O-])o1 | 7 | -15% | 13% | -34% | -4% | -98%
CCCCS/C(N)=N/N=C/c1ccccc1O | -12 | 0% | 32% | 23% | 2% | 7.9µM*
Cc1cccc(C)c1NC(=O)N1CCC(C(=O)c2ccc(F)cc2)CC1 | -79* | -2% | -29% | 4% | 2% | 0%
Cc1ccc2c(c1)NC(=O)CC(c1ccccc1)=N2 | -1 | 20% | -2% | ? | -6%[46.1 µM] | 10µM*
COc1cc(OC)c(/C=C/c2ccncn2)c(OC)c1 | · | · | · | · | · | 6%
COc1cc(/C=N/n2c(-c3ccccc3)n[nH]c2=S)cc(OC)c1O | -29 | -11% | 4.5µM* | 10% | 3% | 20%
Cc1cccc(C)c1OCc1nc2ccccc2[nH]1 | 0 | -23% | 7% | 14% | 0%[46.1 µM] | -3%
COCCn1c(=O)cnc2cnc(OC)nc21 | · | 3% | · | · | · | ·
CCOC(=O)c1csc(NC(=O)c2ccccc2)n1 | -8 | 1% | 9% | ? | 0% | 4µM*
Cc1ccc(-c2csc(N3CCC(C(N)=O)CC3)n2)cc1 | -5 | · | 5% | 3% | -5% | ?
CCc1cccc(NC(=O)Nc2cccs2)c1 | 3 | 2% | 29% | 26% | 2% | 11µM*
COc1ccc2nc(NC(=O)c3c(C)noc3C)sc2c1 | -12 | · | 2% | ? | -3% | 2.8µM*
CCOC(=O)c1nc2sc3c(c2c(=O)[nH]1)CCC(C)C3 (stereo not drawn) | 6 | 17% | -7% | 0% | -2% | -4%
COc1cc(C(C(=O)NCc2ccccc2)N(C(=O)c2snc(C(N)=O)c2N)C2CCCC2)cc(OC)c1OC (stereo not drawn) | -108* | 3% | -4% | -2% | 1% | -27%
COc1ccc(-c2nc3ccccn3c2Nc2ccccc2C)cc1 | · | · | · | · | · | 4%
CCOc1ccc(NC(=O)c2nc(S(=O)(=O)Cc3ccc(F)cc3)ncc2Cl)cc1 | · | · | · | · | · | -65%
O=C(O)c1cc(N/N=C/c2c[nH]c3ccccc23)ccc1Cl | -1 | -5% | 14µM* | 12% | 8% | 3.2µM*
O=C(Cc1ccc(Br)cc1)N1CCc2ccccc2C1 | -20 | 0% | -4% | 8% | · | 10µM*
CCc1ccc(OCC(=O)O/N=C(\N)c2ccccn2)cc1 | -4 | -2% | -5% | 15% | 3% | ?
COc1cc2nc(N3CCCCC3)nc(NC3CC3)c2cc1OC | · | · | · | · | · | 0%
O=C(Nc1ccc(NC(=S)NC(=O)c2cccs2)cc1)c1ccccc1 | 0 | 1% | -4% | 1% | 3%[46.1 µM] | 35%
O=C(c1ccc(Cl)cc1Cl)n1nnc2ccccc21 | · | -6% | · | · | · | ·
COc1ccc2[nH]c3c(N4CC(C)OC(C)C4)ncnc3c2c1 (stereo not drawn) | -11 | 3% | -15% | -2% | 2% | -41%
O=C(O)/C=C(/CC(=O)O)C(=O)O | · | · | 9% | · | · | ·
N#CN=c1snc(-c2ccccc2Cl)n1-c1ccccc1Cl | · | · | · | · | · | -61%
SMILES | TSHR antagonist | N370S GC mod | GLS inhibitor | p53 reactivation | TCR activator | BRCA1 expr up
CCOc1ccc(NC(=O)Cn2cc(C(=O)c3ccc(OCC)cc3)c(=O)c3cc4c(cc32)OCCO4)cc1 | · | · | 7% | · | · | 8%
COc1cccc(N2CCN(c3ncnc4c3[nH]c3ccccc34)CC2C)c1 (stereo not drawn) | -100* | 9% | · | -28% | 5%[46.1 µM] | ·
CCOC(=O)CC(=O)CSc1ncnc2c1cnn2-c1ccccc1 | 14 | 28% | 20% | 25% | 1% | 6.3µM*
COc1ccc(S(=O)(=O)/N=C2\C=C(Nc3ccc(O)cc3)C(=O)c3ccccc32)cc1 | -42 | -7% | 8.9µM* | -16% | 6% | -68%
COc1ccc(NC(=O)Cn2ncc3c([nH]c4ccccc43)c2=O)cc1Cl | · | · | 0% | · | · | ·
Cc1cc(-c2ccc(N=Nc3c(S(=O)(=O)O)cc4cc(S(=O)(=O)O)cc(N)c4c3O)c(C)c2)ccc1N=Nc1c(S(=O)(=O)O)cc2cc(S(=O)(=O)O)cc(N)c2c1O | -155* | -14% | 16% | -19% | · | ·
Cc1nn(-c2ccccc2)c(N)c1Sc1cccc([N+](=O)[O-])c1 | -4 | -8% | 17% | 2% | 2%[46.1 µM] | ?
O=[N+]([O-])c1c(Nc2cccc(O)c2)cc(Cl)c2nonc12 | -98* | -4% | 2% | · | -26% | -90%
C(=C\c1nc(-c2cccnc2)no1)/c1ccccc1 | 8 | 0% | 4% | 5% | 4% | 2.8µM*
CC(C)SCCCCOc1ccc2ccccc2c1 | 2 | -6% | 4% | ? | -3% | 8.9µM*
O=P(O)(O)OC(Cn1cncn1)(Cn1cncn1)c1ccc(F)cc1F | · | · | -3% | · | · | ·
Cc1ccc(NC(=O)COC(=O)c2ccccc2OCC(=O)N(C)C)cc1 | · | · | · | · | · | 7%
COC(=O)c1c(-c2cccnc2)csc1NC(=O)c1ccc2c(c1)OCO2 | -14 | 3% | -24% | ? | -1% | 2.2µM*
Cc1ccc(C)n1-c1ccc(N(C)C)cc1 | -21 | -23% | 13µM* | ? | 2% | -1%
CCc1ccc(/C=C/C(=O)c2cc(Br)ccc(=O)c2O)cc1 | -87* | -5% | 4% | 21% | 2% | -88%
Cc1cccc(-n2cnc(C(=O)NC3CCCCCC3)c2)n1 | -12 | -3% | -19% | 20% | 11% | 10µM*
COc1ccc(-c2cc(=O)oc3c(O)c(O)ccc23)cc1 | 7 | -8% | 4.5µM* | 7% | -1% | -57%
CCOc1ccc(N(CC(=O)Nc2ccccc2)S(C)(=O)=O)cc1 | -4 | -11% | 11% | 1% | -1% | 49%
O=C1CCCC2=C1C(c1ccc(Br)cc1)c1c([nH]c(=S)[nH]c1=O)N2 (stereo not drawn) | 10 | -28% | 13µM* | -8% | -5% | 15%
CCN(CC)/[N+]([O-])=N/Oc1cc(O/N=[N+](\[O-])N(C)C)c([N+](=O)[O-])cc1[N+](=O)[O-] | · | -17% | · | · | · | ·
CC(C)(C)C(=O)Nc1nnc(CCc2ccccc2)s1 | 10 | 13% | 1% | 1% | -2% | 4.5µM*
CCn1c(-c2cc(-c3ccc(C)cc3)nc3ccccc23)n[nH]c1=S | -10 | -2% | 5% | 0% | -4% | 12%
